Inconclusive results are not listed. The source made the active and inactive calls. The call rests on the fitted dose curve; in most records, active means well fitted inhibition curve with a large enough effect; inconclusive means small, poorly fitted or top-dose-only effect; inactive means flat fitted curve, though single readings scatter.

Drawing on PubChem BioAssay (NCATS), this text covers Potency for 13 molecules.

Assay in all cases: qHTS profiling for inhibitors of Plasmodium falciparum proliferation (AID 504749); further: nearly all actives have a fitted effect of over 60% in size
Conditions in all cases: P. falciparum in erythrocytes, SYBR Green DNA, 72 h; series mostly up to 28.7 µM

One experiment concerns CP250. Put shortly:
(§1)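 Fluorescence of SYBR Green-bound parasite DNA, read at 485/535 nm, served as the growth measure. Infected erythrocytes were cultured with compound 72 h; artemisinin (0.29 uM) and DMSO wells defined the normalization range.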

In another experiment the test system is CP252. Put shortly: as §1
A further experiment relates to CP256. Put shortly:
as §1

The next experiment relates to CP262. A digest of the protocol:
as §1

In the next experiment the test system is CP265. A digest of the protocol: as §1
For a further experiment, the system named is CP266. A digest of the protocol: as §1
In the next experiment the test system is CP268. A digest of the protocol:
as §1

A further experiment concerns CP269. Put shortly: as §1
The next experiment relates to CP291. Put shortly: as §1
Another experiment has as its system CP297. Put shortly:
as §1

The subject of the next experiment is CP305. Put shortly: as §1
The test system of a further experiment is CP315. Put shortly:
as §1

The test system of the next experiment is CP325. A digest of the protocol: as §1
The subject of another experiment is CP329. Put shortly:
as §1

Another experiment deals with DFO2036. Put shortly: as §1
A further experiment has as its system DIV14. Put shortly: as §1
In another experiment the test system is CP286. Put shortly: as §1
A further experiment relates to CP335. A digest of the protocol:
as §1

The test system of another experiment is DIV17. Put shortly:
as §1

Another experiment concerns CP260. A digest of the protocol: as §1
Potency means the concentration at half of the fitted maximal effect.

In the case of `O=C1CN=C(c2ccccc2)c2cc(Cl)ccc2N1CC1CC1`, the Potency result in the experiment on CP250, in the experiment with CP252, in the experiment with CP256, in the experiment with CP262, with CP265 and with CP266 was “inactive” throughout. The Potency entry in the experiment with CP268, in the experiment with CP269, in the experiment with CP291, with CP297, in the experiment on CP305 and in the experiment with CP315 was “inactive” each time. For the same molecule, the Potency entry in the experiment on CP325, in the experiment on CP329, with DFO2036 and in the experiment with DIV14 was “inactive” in each case.
As to `C[N+]1(C)CCCCC1COC(=O)C(O)(c1ccccc1)c1ccccc1` (configuration not stated), the Potency result in the experiment on CP250, in the experiment with CP252, in the experiment on CP262, with CP265, in the experiment with CP266 and in the experiment with CP268 was “inactive” each time. Further, the Potency result in the experiment with CP269, with CP286, in the experiment on CP291, in the experiment on CP297, with CP305 and with CP315 was “inactive” in each case. Moreover, the Potency entry with CP325, in the experiment with CP329, in the experiment with CP335, in the experiment with DFO2036, with DIV14 and in the experiment with DIV17 was “inactive” each time.
`COC([CH2][Hg])CNC(=O)c1ccccc1OCC(=O)O` (configuration not stated): the Potency result in the experiment on CP250, in the experiment with CP252, with CP256, with CP262, with CP265 and in the experiment on CP266 was “inactive” each time. Besides, the Potency entry in the experiment on CP268, with CP269, in the experiment on CP286, in the experiment on CP291, in the experiment with CP297 and in the experiment with CP305 was “inactive” in each case. The Potency entry in the experiment with CP315, in the experiment with CP325, in the experiment with CP329, in the experiment on CP335, in the experiment with DFO2036 and in the experiment with DIV14 was “inactive” in each case. The Potency result with DIV17 was “inactive”.
Turning to `S=C(S)N1CCNCC1`, the Potency result in the experiment with CP250, in the experiment on CP252, in the experiment with CP256, with CP262, with CP265 and with CP266 was “inactive” each time. Besides, the Potency entry with CP268, in the experiment with CP269, in the experiment with CP286, in the experiment with CP291, in the experiment with CP297 and with CP305 was “inactive” in each case. The Potency result in the experiment with CP315, in the experiment on CP325, in the experiment on CP329, in the experiment on CP335, with DFO2036 and in the experiment with DIV14 was “inactive” in each case. In the experiment with DIV17, the Potency entry is “inactive”.
`CCOc1ccc2c3c1O[C@H]1[C@@H](O)C=C[C@H]4[C@@H](C2)N(C)CC[C@@]341`: the Potency result in the experiment on CP250, with CP252, in the experiment on CP256, in the experiment on CP260, in the experiment on CP265 and in the experiment on CP266 was “inactive” throughout. Further, the Potency entry with CP286, with CP329, with CP335 and with DFO2036 was “inactive” in each case. Moreover, the Potency in the experiment with CP297 and in the experiment with DIV14 was 15.1 µM (active) each time.
Turning to `O=[N+]([O-])c1cc(I)c(O)c(I)c1`, the Potency result in the experiment with CP250, in the experiment on CP252, in the experiment on CP256, with CP260, in the experiment with CP262 and in the experiment with CP265 was “inactive” in each case. In addition, the Potency result in the experiment with CP268, in the experiment on CP269, in the experiment on CP286, in the experiment on CP291, in the experiment with CP297 and in the experiment on CP305 was “inactive” each time. For the same molecule, the Potency result in the experiment with CP315, in the experiment with CP325, in the experiment on CP329, in the experiment on CP335, in the experiment on DFO2036 and with DIV14 was “inactive” in each case. In addition, the Potency result in the experiment on DIV17 was “inactive”.
On to `c1ccc(C2(N3CCCC3)CCCCC2)cc1`, for which the Potency with CP260 is 8.91 µM (active); with CP286 it was 10 µM (active); in the experiment on CP297, 15.1 µM (active); in the experiment on CP335 it was 10.7 µM (active); in the experiment with DFO2036, 10 µM (active); in the experiment with DIV14, 12 µM (active). Moreover, in the experiment on DIV17, the Potency is 15.1 µM (active). For the same molecule, the Potency entry with CP266 was “inactive”.
Take `N#CC1(N2CCCCC2)CCCCC1`: the Potency result in the experiment on CP250, in the experiment on CP252, in the experiment on CP256, in the experiment with CP262, in the experiment with CP265 and with CP266 was “inactive” in each case. Moreover, the Potency entry with CP268, in the experiment with CP269, in the experiment on CP286, with CP291, in the experiment on CP297 and in the experiment with CP305 was “inactive” throughout. Also, the Potency entry in the experiment with CP315, with CP325, with CP329, in the experiment with CP335, in the experiment with DFO2036 and with DIV14 was “inactive” each time. For the same molecule, the Potency entry in the experiment with DIV17 is “inactive”.
For the molecule `CCCC(=O)OC(C(Cl)(Cl)Cl)P(=O)(OC)OC` (configuration not stated), the Potency entry in the experiment with CP250, in the experiment with CP252, with CP260, in the experiment on CP262, in the experiment on CP265 and with CP266 was “inactive” each time. Moreover, the Potency result in the experiment on CP268, in the experiment with CP269, with CP286, with CP291, with CP297 and in the experiment with CP305 was “inactive” throughout. Besides, the Potency entry in the experiment on CP329, in the experiment with CP335, in the experiment on DFO2036, in the experiment with DIV14 and with DIV17 was “inactive” each time.
Turning to `CCC(C)(S(=O)(=O)CC)S(=O)(=O)CC`, the Potency entry in the experiment on CP252, in the experiment on CP256, in the experiment on CP262, in the experiment on CP265, with CP266 and in the experiment on CP268 was “inactive” throughout. The Potency entry with CP269, with CP286, in the experiment with CP291, in the experiment with CP297, in the experiment on CP305 and in the experiment on CP315 was “inactive” in each case. The Potency result in the experiment with CP325, in the experiment with CP329, in the experiment on CP335, in the experiment on DFO2036, in the experiment with DIV14 and with DIV17 was “inactive” in each case.
Consider `O=C(CCl)c1ccc(Oc2ccc(C(=O)CCl)cc2)cc1`, for which the Potency result with CP250, in the experiment on CP252, in the experiment with CP256, in the experiment with CP260, in the experiment with CP262 and in the experiment on CP265 was “inactive” in each case. The Potency result in the experiment on CP268, in the experiment with CP269, in the experiment on CP286, in the experiment with CP291, in the experiment on CP297 and in the experiment on CP305 was “inactive” throughout. Besides, the Potency entry in the experiment on CP315, in the experiment on CP325, in the experiment on CP329, in the experiment with CP335, in the experiment on DFO2036 and in the experiment with DIV14 was “inactive” throughout. Further, the Potency entry in the experiment on DIV17 was “inactive”.
With `C=CCN1CC[C@]23c4c5ccc(O)c4O[C@H]2[C@@H](O)C=C[C@H]3[C@H]1C5`, the Potency entry in the experiment on CP250, with CP252, with CP256, in the experiment with CP260, with CP262 and in the experiment on CP265 was “inactive” each time. Further, the Potency entry in the experiment with CP268, in the experiment with CP269, in the experiment with CP286, in the experiment on CP291, with CP297 and in the experiment on CP305 was “inactive” in each case. Besides, the Potency entry in the experiment with CP315, in the experiment with CP325, in the experiment with CP329, in the experiment on CP335, in the experiment on DFO2036 and in the experiment on DIV14 was “inactive” each time. For the same molecule, in the experiment on DIV17, the Potency entry is “inactive”.
Consider `CCOP(=O)(OCC)O/C(=C/Cl)c1ccc(Cl)cc1Cl`, for which the Potency entry with CP250, in the experiment on CP252, with CP256, in the experiment with CP262, with CP266 and with CP268 was “inactive” in each case. The Potency entry in the experiment on CP269, in the experiment on CP286, with CP297, in the experiment on CP305, in the experiment on CP315 and in the experiment with CP325 was “inactive” in each case. Also, the Potency entry with CP329 and in the experiment on DFO2036 was “inactive” each time.
